# In article PMC11006913:
# Where a chain is given by its changes, count along the chain named.
# Tests used:
# Assay in all cases: PBM; 200 nM protein, PBS
# Settings in all cases: dsDNA, one strand shown
# [1] = molecular target: SHOX (Homo sapiens, UniProt O15266 103-189)
# [2] = molecular target: HOXC9 (Homo sapiens, UniProt P31274 178-260, K195R)
# [3] = molecular target: HOXC9 (Homo sapiens, UniProt P31274 178-260)
# [4] = molecular target: SHOX (Homo sapiens, UniProt O15266 103-189, R173C)
# SHOX (Homo sapiens, UniProt O15266 103-189, R173C), sequence (O15266 103-189 R173C): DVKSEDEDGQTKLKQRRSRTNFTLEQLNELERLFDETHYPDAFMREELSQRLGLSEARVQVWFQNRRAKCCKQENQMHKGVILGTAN
# [5] = molecular target: HOXC9 (Homo sapiens, UniProt P31274 178-260, R193K)
# HOXC9 (Homo sapiens, UniProt P31274 178-260, R193K), sequence (P31274 178-260 R193K): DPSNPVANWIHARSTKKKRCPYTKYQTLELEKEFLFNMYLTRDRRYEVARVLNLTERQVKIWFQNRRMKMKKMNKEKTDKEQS
# [6] = molecular target: HOXC9 (Homo sapiens, UniProt P31274 178-260, R222W)
# HOXC9 (Homo sapiens, UniProt P31274 178-260, R222W), sequence (P31274 178-260 R222W): as the sequence (P31274 178-260 R193K) above, with K16R, R45W counted along it
# [7] = molecular target: HOXB6 (Homo sapiens, UniProt P17509 132-218, K202E)
# HOXB6 (Homo sapiens, UniProt P17509 132-218, K202E), sequence (P17509 132-218 K202E): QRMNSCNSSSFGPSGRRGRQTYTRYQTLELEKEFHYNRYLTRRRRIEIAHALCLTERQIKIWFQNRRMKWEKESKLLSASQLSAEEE
# [8] = molecular target: MSX2 (Homo sapiens, UniProt P35548 130-214, R199I)
# MSX2 (Homo sapiens, UniProt P35548 130-214, R199I), sequence (P35548 130-214 R199I): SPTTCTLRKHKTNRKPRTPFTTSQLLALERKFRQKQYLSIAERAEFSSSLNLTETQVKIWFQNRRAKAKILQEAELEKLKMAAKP
# [9] = molecular target: MSX2 (Homo sapiens, UniProt P35548 130-214)
# MSX2 (Homo sapiens, UniProt P35548 130-214), sequence (P35548 130-214): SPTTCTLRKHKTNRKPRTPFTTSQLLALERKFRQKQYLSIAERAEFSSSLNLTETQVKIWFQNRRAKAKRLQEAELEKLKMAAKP
# [10] = molecular target: MSX2 (Homo sapiens, UniProt P35548 130-214, F161Y)
# MSX2 (Homo sapiens, UniProt P35548 130-214, F161Y), sequence (P35548 130-214 F161Y): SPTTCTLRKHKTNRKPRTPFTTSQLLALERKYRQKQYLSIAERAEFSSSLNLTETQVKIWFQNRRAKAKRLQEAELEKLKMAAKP
# [11] = molecular target: HOXB6 (Homo sapiens, UniProt P17509 132-218)
# HOXB6 (Homo sapiens, UniProt P17509 132-218), sequence (P17509 132-218): as the sequence (P17509 132-218 K202E) above, with E71K counted along it
# [12] = molecular target: T1, VENTX (Homo sapiens, UniProt O95231 78-163, R121Q)
# T1 sequence: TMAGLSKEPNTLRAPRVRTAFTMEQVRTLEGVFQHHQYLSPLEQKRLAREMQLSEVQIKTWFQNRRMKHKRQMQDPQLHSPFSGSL
# [13] = molecular target: T2, VENTX (Homo sapiens, UniProt O95231 78-163)
# T2 sequence: T1 sequence with Q44R
# [14] = molecular target: T3, PAX4 (Homo sapiens, UniProt O43316 9-242, R200K)
# T3 sequence: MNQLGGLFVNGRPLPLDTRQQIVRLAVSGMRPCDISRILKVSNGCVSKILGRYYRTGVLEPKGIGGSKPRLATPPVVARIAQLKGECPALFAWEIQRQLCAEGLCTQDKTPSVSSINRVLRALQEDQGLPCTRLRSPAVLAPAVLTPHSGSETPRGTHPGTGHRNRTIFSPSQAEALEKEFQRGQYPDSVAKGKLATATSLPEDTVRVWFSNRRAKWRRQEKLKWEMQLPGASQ
# [15] = molecular target: T4, VENTX (Homo sapiens, UniProt O95231 78-163, Y115F)
# T4 sequence: T1 sequence with Y38F, Q44R
# [16] = molecular target: T5, PAX4 (Homo sapiens, UniProt O43316 9-242)
# T5 sequence: T3 sequence with K192R
# [17] = molecular target: T6, PAX4 (Homo sapiens, UniProt O43316 9-242, R200Q)
# T6 sequence: T3 sequence with K192Q
# [18] = molecular target: T7, PAX4 (Homo sapiens, UniProt O43316 9-242, F177V)
# T7 sequence: T3 sequence with F169V, K192R
# [19] = molecular target: T8, PAX4 (Homo sapiens, UniProt O43316 9-242, F177Y)
# T8 sequence: T3 sequence with F169Y, K192R
# [20] = molecular target: T9, PAX4 (Homo sapiens, UniProt O43316 9-242, R227W)
# T9 sequence: T3 sequence with K192R, R219W
# SHOX (Homo sapiens, UniProt O15266 103-189), sequence (O15266 103-189): as the sequence (O15266 103-189 R173C) above, with C71R counted along it
# HOXC9 (Homo sapiens, UniProt P31274 178-260, K195R), sequence (P31274 178-260 K195R): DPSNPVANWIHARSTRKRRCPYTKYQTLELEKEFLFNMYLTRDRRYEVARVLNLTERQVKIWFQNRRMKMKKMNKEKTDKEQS
# HOXC9 (Homo sapiens, UniProt P31274 178-260), sequence (P31274 178-260): as the sequence (P31274 178-260 R193K) above, with K16R counted along it
sequence,measurement,setting,value
CCAGATAA,binding signal,[1],"8.47 upbm affinity estimate (log intensity, higher = more binding, comparable within an allelic series)"
CCCCCGGG,binding signal,[1],"6.93 upbm affinity estimate (log intensity, higher = more binding, comparable within an allelic series)"
same,binding signal,[2],"9.28 upbm affinity estimate (log intensity, higher = more binding, comparable within an allelic series)"
same,binding signal,[3],"9.39 upbm affinity estimate (log intensity, higher = more binding, comparable within an allelic series)"
same,binding signal,[4],"6.97 upbm affinity estimate (log intensity, higher = more binding, comparable within an allelic series)"
same,binding signal,[5],"9.25 upbm affinity estimate (log intensity, higher = more binding, comparable within an allelic series)"
same,binding signal,[6],"9.53 upbm affinity estimate (log intensity, higher = more binding, comparable within an allelic series)"
CCAGGGAC,binding signal,[1],"7.08 upbm affinity estimate (log intensity, higher = more binding, comparable within an allelic series)"
same,binding signal,[2],"9.47 upbm affinity estimate (log intensity, higher = more binding, comparable within an allelic series)"
same,binding signal,[7],"8.97 upbm affinity estimate (log intensity, higher = more binding, comparable within an allelic series)"
same,binding signal,[3],"9.52 upbm affinity estimate (log intensity, higher = more binding, comparable within an allelic series)"
same,binding signal,[8],"9.5 upbm affinity estimate (log intensity, higher = more binding, comparable within an allelic series)"
same,binding signal,[4],"7.17 upbm affinity estimate (log intensity, higher = more binding, comparable within an allelic series)"
same,binding signal,[5],"9.51 upbm affinity estimate (log intensity, higher = more binding, comparable within an allelic series)"
same,binding signal,[9],"9.58 upbm affinity estimate (log intensity, higher = more binding, comparable within an allelic series)"
same,binding signal,[6],"9.62 upbm affinity estimate (log intensity, higher = more binding, comparable within an allelic series)"
same,binding signal,[10],"9.57 upbm affinity estimate (log intensity, higher = more binding, comparable within an allelic series)"
same,binding signal,[11],"8.99 upbm affinity estimate (log intensity, higher = more binding, comparable within an allelic series)"
GGGCAGAC,binding signal,[1],"7.12 upbm affinity estimate (log intensity, higher = more binding, comparable within an allelic series)"
same,binding signal,[12],"7.99 upbm affinity estimate (log intensity, higher = more binding, comparable within an allelic series)"
same,binding signal,[13],"8.2 upbm affinity estimate (log intensity, higher = more binding, comparable within an allelic series)"
same,binding signal,[14],"9.48 upbm affinity estimate (log intensity, higher = more binding, comparable within an allelic series)"
same,binding signal,[15],"8.13 upbm affinity estimate (log intensity, higher = more binding, comparable within an allelic series)"
same,binding signal,[16],"9.45 upbm affinity estimate (log intensity, higher = more binding, comparable within an allelic series)"
same,binding signal,[17],"9.48 upbm affinity estimate (log intensity, higher = more binding, comparable within an allelic series)"
same,binding signal,[4],"7.25 upbm affinity estimate (log intensity, higher = more binding, comparable within an allelic series)"
same,binding signal,[18],"9.22 upbm affinity estimate (log intensity, higher = more binding, comparable within an allelic series)"
same,binding signal,[19],"9.21 upbm affinity estimate (log intensity, higher = more binding, comparable within an allelic series)"
same,binding signal,[20],"9.33 upbm affinity estimate (log intensity, higher = more binding, comparable within an allelic series)"
